# According to PubChem BioAssay (Tox21):
# A number with no mark means an inactive call. Where a call stands in place of a potency, no number is given. The source made the active and inactive calls. Calls follow the shape of the full dose curve.
# Molecular target: Estrogen receptor (Homo sapiens) (UniProt P03372)
# Assay: qHTS assay to identify small molecule agonists of the estrogen receptor alpha (ER-alpha) signaling pathway in the presence of an antagonist (AID 1259383); also: nearly all actives have a fitted effect of over 15% in size; as to activation: top concentration of the series differs between compounds
# Settings: VM7Luc4E2 cells, ERE-luciferase, +ICI-182,780, 22 h; series mostly up to 92.4 µM; activation: at the top concentration
# Excerpt: National Center for Advancing Translational Sciences [NCATS] NIH Chemical Genomics Center [NCGC] U.S. Environmental Protection Agency [EPA] National Institutes of Environmental Health Sciences [NIEHS] National Toxicology Program [NTP] Assay overview: Estrogen receptor (ER), a member of nuclear hormone receptor plays an important role in development, metabolic homeostasis and reproduction. Two subtypes of ER, ER-alpha and ER-beta, have similar expression patterns with some uniqueness in both types. Endocrine disrupting chemicals (EDCs) and their interactions with steroid hormone receptors like ER causes disruption of normal endocrine function. Therefore, it is important to understand the effect of environmental chemicals in ER signaling pathway. For identifying ER agonists, VM7Luc4E2 cell line has been used in the current assay. VM7Luc4E2 cell line (provided by Denison MS, University of California) endogenously expresses full-length ER-alpha and is stably transfected with a plasmid containing four estrogen responsive elements (ERE) upstream of a luciferase reporter gene. This current screening for measuring luciferase reporter gene activity using VM7Luc4E2 cells against Tox21 10K library collection is a confirmation study on agonist mode screening in presence of ER-antagonist (ICI-182,780) at 10.0nM final concentration.
# Assay Protocol Summary: VM7Luc4E2 cells were cultured in phenol red free assay medium containing 10% charcoal stripped FBS for 5 days prior to the assay. The cells were dispensed at 4,000 cells in 4uL of assay medium per well into white wall/solid-bottom 1536-well plates (Corning Life Sciences, Corning, NY) using a Multidrop Combi (Thermo Fisher Scientific Inc., Waltham, MA) dispenser. After the assay plates were incubated at 37C and 5% CO2 for 24hr, 1uL of 10.0nM (final concentration) ICI-182,780 or assay buffer was added using two separate tips of Flying Reagent Dispenser (FRD, Aurora Discovery, San Diego, CA). Then 23nL of compounds dissolved in DMSO at 15 concentrations and positive controls or DMSO only was transferred to the assay plates by a Pintool station (Wako, San Diego, CA). The assay plates were incubated at 37C and 5% CO2 for 22hr. For luciferase read, 4uL/well ONE-Glo reagent (Promega Corporation, Madison, WI) was added to each well using FRD and after 30min incubation at room temperature, luminescence signal was measured on ViewLux plate reader (PerkinElmer, Shelton, CT).
# Potency is read from the fitted curve at half-maximal effect.
# Estrogen receptor (Homo sapiens), sequence (P03372 whole entry, looked up): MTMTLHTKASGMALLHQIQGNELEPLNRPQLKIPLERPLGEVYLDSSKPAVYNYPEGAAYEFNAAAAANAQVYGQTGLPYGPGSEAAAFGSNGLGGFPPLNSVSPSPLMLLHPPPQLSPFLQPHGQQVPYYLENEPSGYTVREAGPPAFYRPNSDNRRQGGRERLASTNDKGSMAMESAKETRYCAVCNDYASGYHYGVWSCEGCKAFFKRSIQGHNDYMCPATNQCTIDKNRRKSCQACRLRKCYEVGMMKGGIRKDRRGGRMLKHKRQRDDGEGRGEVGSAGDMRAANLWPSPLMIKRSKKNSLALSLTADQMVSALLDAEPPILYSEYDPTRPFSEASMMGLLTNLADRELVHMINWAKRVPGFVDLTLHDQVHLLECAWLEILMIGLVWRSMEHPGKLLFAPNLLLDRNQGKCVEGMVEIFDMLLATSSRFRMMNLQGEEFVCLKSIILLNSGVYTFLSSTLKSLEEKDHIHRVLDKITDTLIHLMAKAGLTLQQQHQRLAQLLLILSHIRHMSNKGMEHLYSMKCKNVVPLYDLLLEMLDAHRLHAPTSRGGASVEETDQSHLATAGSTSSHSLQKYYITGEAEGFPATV
Compound,Potency,activation [%]
CCCC1COC(Cn2cncn2)(c2ccc(Cl)cc2Cl)O1 (stereo not given),inactive,
ClCc1cccnc1,inactive,
O=C(O)c1ccccn1,inactive,
CCCCN(CC)C(=O)SCCC,inactive,
O=NN1CCCC1,inactive,
Nc1ccc(Br)cc1,inactive,
O=Cc1cccc(Oc2ccccc2)c1,inactive,
CCC12COCN1COC2,inactive,
CNC(=O)Oc1ccccc1OC(C)C,inactive,
CC(C)OC(=O)Nc1cccc(Cl)c1,,11.6
CCCCCCCCCl,inactive,
O=S(=O)(c1ccc(Cl)cc1)c1cc(Cl)c(Cl)cc1Cl,inactive,
CC(C)OC(=O)Nc1ccccc1,inactive,
COC(=O)NS(=O)(=O)c1ccc(N)cc1,inactive,
CCOP(OCC)OCC,inactive,
Nc1c(Cl)c(Cl)nc(C(=O)O)c1Cl,inactive,
CN(C)CCO,inactive,
C1CN2CCN1CC2,inactive,
COP(N)(=O)SC (stereo not given),inactive,
CC(C)NC(=O)N1CC(=O)N(c2cc(Cl)cc(Cl)c2)C1=O,inactive,

Compound,Potency,activation [%]
ClCCBr,inactive,
CCOC(=O)c1ccccc1C(=O)OCC,inactive,
NCCc1ccc(O)cc1,inactive,
c1cc2c3c(cccc3c1)CC2,inactive,
C#CCN(C)[C@H](C)Cc1ccccc1,inactive,
BrCCBr,inactive,
CC(C)N1C(=O)c2ccccc2NS1(=O)=O,inactive,
O=c1[nH]c2ccccc2c(=O)o1,inactive,
C=C(C)CCl,inactive,
CN=C=S,inactive,
CCCCOC(=O)c1ccccc1C(=O)OCCCC,inactive,
Cc1cc(-c2cc(C)c(N)c(C)c2)cc(C)c1N,inactive,
CN(N=O)c1ccccc1,inactive,
CCCCN(CCCC)SN(C)C(=O)Oc1cccc2c1OC(C)(C)C2,inactive,
O=S(=O)(c1ccc(O)cc1)c1ccc(O)cc1,54.5 µM (active),
O=C(NC(=O)c1c(F)cccc1F)Nc1cc(Cl)c(OC(F)(F)C(F)C(F)(F)F)cc1Cl (stereo not given),inactive,
O=NN1CCCCCCC1,inactive,
CC(Oc1ccc(Cl)cc1Cl)C(=O)O (stereo not given),inactive,
CC(C)(C)OOC(C)(C)C,inactive,
C1CC2OC2CC1C1CO1 (stereo not given),inactive,
